From the supplement of paper PMC13380429

Experiments:
[1] = system: Vero E6 infected with SARS-CoV-2; assay: morphology score (similarity to uninfected cells); higher = more like uninfected cells; details: 24 h
[2] = system: Vero E6 infected with SARS-CoV-2; assay: SARS-CoV-2 infection rate relative to infected DMSO; higher = more infection, active = 60 or less; details: 24 h

CCc1nc(C)ccc1O [emoxipin] (10 µM)
morphology score [1]: 0.143
SARS-CoV-2 infection rate [2]: 99.5% (inactive)

Cc1cccc(NC(=O)CN2CCC(c3ccccn3)CC2)c1 (10 µM)
morphology score [1]: -0.0959
SARS-CoV-2 infection rate [2]: 108% (inactive)

COc1ccccc1OCCNCC(O)COc1cccc2[nH]c3ccccc3c12 (stereo not drawn) [carvedilol] (10 µM)
morphology score [1]: 0.134
SARS-CoV-2 infection rate [2]: 97.5% (inactive)

CC(=O)NO [acetohydroxamic-acid] (10 µM)
morphology score [1]: -0.0513
SARS-CoV-2 infection rate [2]: 106% (inactive)

Cc1ccc2nc(NCCN)c3ncc(C)n3c2c1 (0.833333 µM)
morphology score [1]: -0.353
SARS-CoV-2 infection rate [2]: 116% (inactive)

C=C1/C(=C\C=C2/CCC[C@]3(C)[C@@H]([C@H](C)CCCC(C)(C)O)CC[C@@H]23)C[C@@H](O)C[C@@H]1O [calcitriol] (10 µM)
morphology score [1]: 0.098
SARS-CoV-2 infection rate [2]: 108% (inactive)

CC(C)[C@H]1c2ccc(F)cc2CC[C@@]1(CCN(C)CCCc1nc2ccccc2[nH]1)OC(=O)C1CC1 (0.833333 µM)
morphology score [1]: 0.0422
SARS-CoV-2 infection rate [2]: 98% (inactive)

O=C(c1c(F)ccc(NS(=O)(=O)N2CC[C@@H](F)C2)c1F)c1c[nH]c2ncc(-c3cnc(C4CC4)nc3)cc12 (10 µM)
morphology score [1]: 0.162
SARS-CoV-2 infection rate [2]: 103% (inactive)

CC(=O)Nc1ccc(CC(=O)O)cc1 [actarit] (10 µM)
morphology score [1]: 0.181
SARS-CoV-2 infection rate [2]: 99.5% (inactive)

CCOc1ccc2ccccc2c1C(=O)N[C@@H]1C(=O)N2[C@@H]1SC(C)(C)[C@@H]2C(=O)O [nafcillin] (10 µM)
morphology score [1]: -0.164
SARS-CoV-2 infection rate [2]: 112% (inactive)

O=S(=O)(O)CCS [mesna] (10 µM)
morphology score [1]: 0.157
SARS-CoV-2 infection rate [2]: 109% (inactive)

O=C1NC(=O)C(c2ccccc2)(c2ccccc2)N1 [phenytoin] (10 µM)
morphology score [1]: 0.168
SARS-CoV-2 infection rate [2]: 97% (inactive)

O=C(NC[C@H](O)CN1CCc2ccccc2C1)c1cc(NC2COC2)ncn1 (10 µM)
morphology score [1]: -0.0443
SARS-CoV-2 infection rate [2]: 100% (inactive)

O=C(OC(C(F)(F)F)C(F)(F)F)N1CCN(Cc2cccc(Oc3ccccc3)c2)CC1 (10 µM)
morphology score [1]: -0.142
SARS-CoV-2 infection rate [2]: 24.5% (active)

CCCCC1C(=O)N(c2ccccc2)N(c2ccccc2)C1=O [phenylbutazone] (10 µM)
morphology score [1]: 0.209
SARS-CoV-2 infection rate [2]: 97.5% (inactive)

CC[C@H]1OC(=O)[C@H](C)[C@@H](O[C@H]2C[C@@](C)(OC)[C@@H](O)[C@H](C)O2)[C@H](C)[C@@H](O[C@@H]2O[C@H](C)C[C@H](N(C)C)[C@H]2O)[C@](C)(OC)C[C@@H](C)C(=O)[C@H](C)[C@@H](O)[C@]1(C)O [clarithromycin] (10 µM)
morphology score [1]: -0.0778
SARS-CoV-2 infection rate [2]: 109% (inactive)

Cc1ccccc1-n1c(Cn2nc(-c3cccc(O)c3)c3c(N)ncnc32)nc2cccc(C)c2c1=O (10 µM)
morphology score [1]: 0.0603
SARS-CoV-2 infection rate [2]: 126% (inactive)

CC(COc1ccccc1)NC(C)C(O)c1ccc(O)cc1 (stereo not drawn) [isoxsuprine] (10 µM)
morphology score [1]: 0.0115
SARS-CoV-2 infection rate [2]: 109% (inactive)

COc1ccc2cccc(N3CCN(CCNC(=O)c4ccc(F)cc4)CC3)c2c1 (10 µM)
morphology score [1]: 0.241
SARS-CoV-2 infection rate [2]: 103% (inactive)

O=C1C=CC[C@@H]2[C@H]3CCCN4CCC[C@@H](CN12)[C@@H]34 [sophocarpine] (10 µM)
morphology score [1]: -0.0321
SARS-CoV-2 infection rate [2]: 112% (inactive)

O=C(Nc1cccc2cccnc12)c1ccc(N2C(=O)[C@@H]3[C@H](C2=O)[C@@H]2C=C[C@H]3C2)cc1 [endo-IWR-1] (10 µM)
morphology score [1]: -0.0752
SARS-CoV-2 infection rate [2]: 98.5% (inactive)

Nc1ccn([C@@H]2O[C@H](CO)[C@@H](O)C2(F)F)c(=O)n1 [gemcitabine] (0.833333 µM)
morphology score [1]: -0.00574
SARS-CoV-2 infection rate [2]: 114% (inactive)

O=[N+]([O-])c1cccc2cn[nH]c12 [7-nitroindazole] (10 µM)
morphology score [1]: 0.0542
SARS-CoV-2 infection rate [2]: 100% (inactive)

N[C@H](CO)C(=O)O [D-serine] (10 µM)
morphology score [1]: 0.0301
SARS-CoV-2 infection rate [2]: 104% (inactive)

CC(O)Cn1cnc2c1c(=O)n(C)c(=O)n2C (stereo not drawn) [Proxyphylline] (10 µM)
morphology score [1]: 0.074
SARS-CoV-2 infection rate [2]: 97% (inactive)

O=C(O)c1ccc(S(=O)(=O)N(Cc2ccc(OC(F)(F)F)cc2)c2ncc(C(F)(F)F)cc2Cl)cc1 (10 µM)
morphology score [1]: 0.114
SARS-CoV-2 infection rate [2]: 102% (inactive)

O=C(CNC(=O)c1ccc(Cl)cc1)NO [benurestat] (10 µM)
morphology score [1]: 0.153
SARS-CoV-2 infection rate [2]: 114% (inactive)

Cc1[nH]c2ccc(Cl)cc2c1C1=CCNCC1 (10 µM)
morphology score [1]: 0.432
SARS-CoV-2 infection rate [2]: 76% (inactive)

O=C(O)/C=C/c1ccc(O)c(O)c1 [caffeic-acid] (10 µM)
morphology score [1]: -0.0394
SARS-CoV-2 infection rate [2]: 110% (inactive)

Cc1sc2c(c1C)C(c1ccc(Cl)cc1)=N[C@@H](CC(=O)Nc1ccc(O)cc1)c1nnc(C)n1-2 (10 µM)
morphology score [1]: -0.169
SARS-CoV-2 infection rate [2]: 114% (inactive)

CCCCCCCCCC(=O)OC1(c2ccc(Cl)cc2)CCN(CCCC(=O)c2ccc(F)cc2)CC1 [haloperidol-decanoate] (10 µM)
morphology score [1]: 0.166
SARS-CoV-2 infection rate [2]: 96% (inactive)

Cc1nc2ccc(-n3ncc(C(=O)c4cc5ccccc5[nH]4)c3N)cc2[nH]1 (0.833333 µM)
morphology score [1]: 0.131
SARS-CoV-2 infection rate [2]: 101% (inactive)

O=C(O)c1cc(O)c2c(c1)[C@H]([C@H]1c3cc(C(=O)O)cc(O)c3C(=O)c3c(O[C@@H]4O[C@H](CO)[C@@H](O)[C@H](O)[C@H]4O)cccc31)c1cccc(O[C@@H]3O[C@H](CO)[C@@H](O)[C@H](O)[C@H]3O)c1C2=O [sennoside-A] (10 µM)
morphology score [1]: -0.287
SARS-CoV-2 infection rate [2]: 113% (inactive)

CCOc1c2c(c(OCC)c3ccccc13)C(=O)N(c1ccc(CC(=O)NS(=O)(=O)c3ccccc3)cc1)C2 (10 µM)
morphology score [1]: 0.117
SARS-CoV-2 infection rate [2]: 104% (inactive)

Cc1c(Cl)c(C)[n+]([O-])c(Cl)c1-c1noc(-c2cc(O)c(O)c([N+](=O)[O-])c2)n1 [opicapone] (10 µM)
morphology score [1]: 0.125
SARS-CoV-2 infection rate [2]: 102% (inactive)

NC[C@H]1O[C@H](O[C@H]2[C@H](O[C@@H]3O[C@H](CO)[C@@H](O)[C@H]3O)[C@@H](O)[C@H](N)C[C@@H]2N)[C@H](N)[C@@H](O)[C@@H]1O [ribostamycin-sulfate] (10 µM)
morphology score [1]: 0.199
SARS-CoV-2 infection rate [2]: 105% (inactive)

NCCc1cc(O)c(O)cc1O [oxidopamine] (10 µM)
morphology score [1]: 0.0957
SARS-CoV-2 infection rate [2]: 102% (inactive)

O=P(O)(O)C(O)(Cc1cnc2ccccn12)P(=O)(O)O [minodronic-acid] (10 µM)
morphology score [1]: -0.0261
SARS-CoV-2 infection rate [2]: 108% (inactive)

O=C(Cc1ccc(-c2ccccc2)cc1)Nc1ccccn1 [difenpiramide] (10 µM)
morphology score [1]: 0.431
SARS-CoV-2 infection rate [2]: 62% (inactive)

c1ccc(-c2ccc(CNc3nc(-c4ccccn4)nnc3-c3ccccc3)cc2)cc1 (10 µM)
morphology score [1]: -0.0584
SARS-CoV-2 infection rate [2]: 114% (inactive)

CCCCC/C=C\C/C=C\C/C=C\CCCCC(=O)O [gamma-linolenic-acid] (10 µM)
morphology score [1]: 0.0589
SARS-CoV-2 infection rate [2]: 102% (inactive)

CCCCC(=O)OCC(=O)[C@]1(O)Cc2c(O)c3c(c(O)c2[C@@H](O[C@H]2C[C@H](NC(=O)C(F)(F)F)[C@H](O)[C@H](C)O2)C1)C(=O)c1c(OC)cccc1C3=O [valrubicin] (0.833333 µM)
morphology score [1]: 0.122
SARS-CoV-2 infection rate [2]: 97% (inactive)

Oc1cc2c(c(Cl)c1O)CCNCC2c1ccccc1 (stereo not drawn) (10 µM)
morphology score [1]: 0.16
SARS-CoV-2 infection rate [2]: 97.5% (inactive)

O=C(c1ccc(F)cc1)C1CCN(CCCCc2ccccc2)CC1 [4-(4-fluorobenzoyl)-1-(4-phenylbutyl)-piperidine] (10 µM)
morphology score [1]: -0.00104
SARS-CoV-2 infection rate [2]: 110% (inactive)

CC1(C)S[C@@H]2[C@H](NC(=O)COc3ccccc3)C(=O)N2[C@H]1C(=O)O [penicillin-v-potassium] (10 µM)
morphology score [1]: -0.0155
SARS-CoV-2 infection rate [2]: 116% (inactive)

CNCCCOc1cc(F)c(-c2c(Cl)nc3ncnn3c2N[C@@H](C)C(F)(F)F)c(F)c1 [cevipabulin] (10 µM)
morphology score [1]: -0.0738
SARS-CoV-2 infection rate [2]: 92% (inactive)

Clc1ccc(C2(c3ccc(-c4cn[nH]c4)cc3)CCNCC2)cc1 (0.833333 µM)
morphology score [1]: 0.29
SARS-CoV-2 infection rate [2]: 112% (inactive)

COC(=O)CCc1ccc(OCC(O)CNC(C)C)cc1 (stereo not drawn) [esmolol] (10 µM)
morphology score [1]: -0.00906
SARS-CoV-2 infection rate [2]: 116% (inactive)

CC(C)(C)NC[C@H](O)c1ccc(O)cc1Cl [meluadrine] (10 µM)
morphology score [1]: 0.0145
SARS-CoV-2 infection rate [2]: 94% (inactive)

O=C1c2ccccc2C(=O)C1c1ccc(Cl)cc1 [chlorindione] (10 µM)
morphology score [1]: 0.011
SARS-CoV-2 infection rate [2]: 102% (inactive)

CC1CCc2c(N3CCC(O)CC3)c(F)cc3c(=O)c(C(=O)O)cn1c23 (stereo not drawn) [nadifloxacin] (10 µM)
morphology score [1]: -0.0037
SARS-CoV-2 infection rate [2]: 106% (inactive)

C[C@H](NC(=O)/C(C#N)=C/c1cccc(Br)n1)c1ccccc1 (0.833333 µM)
morphology score [1]: -0.0278
SARS-CoV-2 infection rate [2]: 118% (inactive)

COc1ccccc1N1CCN(CC(O)COc2cc(OC)c(OC)c(OC)c2)CC1 (stereo not drawn) [enciprazine] (10 µM)
morphology score [1]: 0.0687
SARS-CoV-2 infection rate [2]: 110% (inactive)

Fc1ccc(Cn2c(NC3CCNCC3)nc3ccccc32)cc1 [tecastemizole] (10 µM)
morphology score [1]: -0.00173
SARS-CoV-2 infection rate [2]: 111% (inactive)

C[C@@H](NC(=O)CCc1nc2ccccc2c(=O)[nH]1)c1ccccc1 (10 µM)
morphology score [1]: 0.239
SARS-CoV-2 infection rate [2]: 95.5% (inactive)

NC(=O)C(c1ccccc1)(c1ccc(F)cc1)c1ccc(F)cc1 [senicapoc] (10 µM)
morphology score [1]: -0.127
SARS-CoV-2 infection rate [2]: 114% (inactive)

CC(C)OC(=O)[C@H](C)N[P@@](=O)(OC[C@H]1O[C@@H](n2ccc(=O)[nH]c2=O)[C@](C)(F)[C@@H]1O)Oc1ccccc1 (10 µM)
morphology score [1]: 0.087
SARS-CoV-2 infection rate [2]: 108% (inactive)

CCC1=C(C)CN(C(=O)NCCc2ccc(S(=O)(=O)NC(=O)N[C@H]3CC[C@H](C)CC3)cc2)C1=O [glimepiride] (10 µM)
morphology score [1]: 0.152
SARS-CoV-2 infection rate [2]: 99% (inactive)

O=C(O)c1cccc(-c2noc(-c3ccccc3F)n2)c1 [ataluren] (10 µM)
morphology score [1]: -0.00572
SARS-CoV-2 infection rate [2]: 112% (inactive)
